Results published in PubChem BioAssay.
Several values for one entry are separate records, joined by “and”; a condition that tells them apart may be missing. Identical values can stand only once. Activity calls are given as the source filed them.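 The calls were made as follows, unless noted: active = thallium flux through the channel raised or lowered by more than 3 SD from vehicle-only wells, actives on both sides; inactive = the rest.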

Columns and labels:
[1] = system: Hepatitis C virus NS3 helicase; assay: blockers of NS3h binding to DNA – biochemical, fluorescence polarization, NIH Clinical Collection, primary screen (AID 743270; call rule not given here); conditions: NS3 helicase binding to Cy5-dT15 DNA, stronger effect = higher value, concentration not given here
[2] = target: Single-stranded DNA-binding protein (Escherichia coli (strain K12)) (UniProt P0AGE0); assay: SSB-ssDNA binding inhibitors – biochemical, fluorescence polarization, NIH Clinical Collection, counter-screen for HCV NS3 helicase inhibitor project (AID 743271; in the data active = inhibition above about 28%); conditions: E. coli SSB-DNA binding, stronger effect = higher value, concentration not given here
[3] = compounds distorting NS3 helicase fluorescence signal – biochemical, NIH Clinical Collection, artefact control for HCV NS3 helicase inhibitor project (AID 743272; call rule not given here;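 also: HCV NS3 helicase with a Cy5 labelled single stranded DNA probe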); conditions: fluorescence interference counterscreen, HCV NS3 helicase assay; stronger effect = lower value
[4] = Wnt pathway potentiators raising nuclear beta-catenin – imaging, WNT3A-conditioned medium, mouse C2C12, NPC library, primary screen (AID 1117326; in the data active = nuclear beta-catenin stimulation mostly above about 4.2%, no sharp cut-off; inactive = mostly below about 10%); conditions: stronger effect = higher value
[5] = stimulators of insulin release from INS-1E, primary screen, cell-based, 5 mM glucose, NPC library (AID 1117329;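 active = compound raises insulin release from rat beta cells at 5 mM glucose, no numeric limit stated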); conditions: rat INS-1E insulin secretion, at 10 µM, stronger effect = higher value
[6] = growth inhibition of GSK3B-pretreated HCT116 cells – cell-based, CellTiter-Glo, 0.2 to 20 µM (AID 1117336;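 active = compounds lowering colon cancer cell viability after pretreatment blocking the GSK3B kinase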); conditions: HCT116 viability after GSK3B inhibitor, at 20 µM, stronger effect = higher value
[7] = inhibition of endothelial tube formation, primary screen, imaging, VEGF stimulated, CD31 staining, tube area, NPC library (AID 1117340;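 active = compound that reduces growth-factor-driven endothelial tube area in a mixed cell culture, no cutoff stated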); conditions: VEGF-stimulated ADSC/ECFC co-culture, at 10 µM, stronger effect = higher value
[8] = GLP1 release stimulators, primary, NCI-H716, NPC library (AID 1117341;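 active = compound raises GLP1 secretion from the human gut endocrine cells, with no numeric limit stated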); conditions: NCI-H716 cells, at 10 µM, stronger effect = higher value
[9] = HCT116 colon cancer cell growth inhibition, primary screen, CellTiter-Glo luminescence, NPC library (AID 1117342;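 active = compounds that lower survival of HCT116 colon cancer cells in the luminescence readout, no numeric limit stated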); conditions: at 20 µM (top of the series)
[10] = reduced SW480 viability measured with CellTiter-Glo, NPC library, primary (AID 1117343;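 active = compounds that lower viability of the colon cancer cells in the luminescence readout, with no numeric limit stated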); conditions: CellTiter-Glo luminescence; at 20 µM (top of the series)
[11] = NPC library primary testing for decreased DLD-1 cell viability via CellTiter-Glo (AID 1117346;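 active = compounds that lower survival of DLD-1 colon cancer cells in the luminescence readout, no cutoff given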); conditions: DLD-1 viability, CellTiter-Glo luminescence; at 20 µM (top of the series)
[12] = target: 6-phosphogluconate dehydrogenase, decarboxylating (Homo sapiens) (UniProt P52209); assay: inhibition of human phosphogluconate dehydrogenase – biochemical, recombinant enzyme, NADPH absorbance, primary screen (AID 1159550;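 active = at least 20% inhibition of 6-phosphogluconate dehydrogenase activity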); conditions: recombinant 6PGD, NADPH absorbance 341 nm; at 10 µM; stronger effect = higher value
Chain of 6-phosphogluconate dehydrogenase, decarboxylating (Homo sapiens) (P52209 whole entry, looked up): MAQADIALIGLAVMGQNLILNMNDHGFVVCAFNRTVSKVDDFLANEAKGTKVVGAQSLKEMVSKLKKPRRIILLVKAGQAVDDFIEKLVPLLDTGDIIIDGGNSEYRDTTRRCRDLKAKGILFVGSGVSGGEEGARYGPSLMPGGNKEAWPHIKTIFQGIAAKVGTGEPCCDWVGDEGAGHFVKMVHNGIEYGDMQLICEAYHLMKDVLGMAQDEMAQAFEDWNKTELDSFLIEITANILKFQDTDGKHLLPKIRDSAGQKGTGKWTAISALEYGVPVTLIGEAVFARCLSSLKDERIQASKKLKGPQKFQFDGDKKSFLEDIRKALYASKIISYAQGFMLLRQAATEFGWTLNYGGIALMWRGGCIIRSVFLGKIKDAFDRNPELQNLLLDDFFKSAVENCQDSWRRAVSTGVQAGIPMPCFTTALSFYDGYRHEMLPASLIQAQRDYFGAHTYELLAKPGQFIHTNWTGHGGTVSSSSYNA

[13] = EMT-state selective cytotoxicity in co-culture – imaging, PC-3E GFP, TEM4-18 mCherry, primary screen (AID 1345086;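 active = compounds killing one labelled cell type while sparing the other, by normalised counts and ratio limits, not self-fluorescent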;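 as to all read-outs here: cells exposed to compound for 72 h before imaging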;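 as to red/green cell ratio (normalised): normalised mesenchymal count divided by normalised epithelial count so high means epithelial killing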); conditions: PC-3E GFP / TEM4-18 mCherry co-culture, imaging cell counts, at 1 µM; for red/green cell ratio (normalised): actives lie on both sides, counts scaled to control wells, 1 = unselective
[14] = MELAS cybrid and Rieske KO viability enhancers – cell-based, MELAS cybrids, Rieske KO mouse fibroblasts, CellTiter-Glo, primary screen (AID 1508586;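 active = mean z-score across replicates of 1.96 or higher in either the MELAS or the Rieske mutant cell line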;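 also: z relative to plate mean and SD of compound and empty wells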); conditions: low glucose
[15] = target: NAD(+) hydrolase SARM1 (Homo sapiens) (UniProt Q6SZW1); assay: blocking NAD cleavage by SARM1 SAM-TIR – cell lysate, NAD-Glo luminescence (AID 1508614;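 active = compound whose remaining NAD level is above about 45 nM, limit read from the data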;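 also: higher remaining NAD means stronger inhibition of SARM1 NADase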); conditions: SAM-TIR HEK293T lysate NADase, at 1 µM, stronger effect = higher value
Chain of NAD(+) hydrolase SARM1 (Homo sapiens) (Q6SZW1 whole entry, looked up, the tested form may be a part): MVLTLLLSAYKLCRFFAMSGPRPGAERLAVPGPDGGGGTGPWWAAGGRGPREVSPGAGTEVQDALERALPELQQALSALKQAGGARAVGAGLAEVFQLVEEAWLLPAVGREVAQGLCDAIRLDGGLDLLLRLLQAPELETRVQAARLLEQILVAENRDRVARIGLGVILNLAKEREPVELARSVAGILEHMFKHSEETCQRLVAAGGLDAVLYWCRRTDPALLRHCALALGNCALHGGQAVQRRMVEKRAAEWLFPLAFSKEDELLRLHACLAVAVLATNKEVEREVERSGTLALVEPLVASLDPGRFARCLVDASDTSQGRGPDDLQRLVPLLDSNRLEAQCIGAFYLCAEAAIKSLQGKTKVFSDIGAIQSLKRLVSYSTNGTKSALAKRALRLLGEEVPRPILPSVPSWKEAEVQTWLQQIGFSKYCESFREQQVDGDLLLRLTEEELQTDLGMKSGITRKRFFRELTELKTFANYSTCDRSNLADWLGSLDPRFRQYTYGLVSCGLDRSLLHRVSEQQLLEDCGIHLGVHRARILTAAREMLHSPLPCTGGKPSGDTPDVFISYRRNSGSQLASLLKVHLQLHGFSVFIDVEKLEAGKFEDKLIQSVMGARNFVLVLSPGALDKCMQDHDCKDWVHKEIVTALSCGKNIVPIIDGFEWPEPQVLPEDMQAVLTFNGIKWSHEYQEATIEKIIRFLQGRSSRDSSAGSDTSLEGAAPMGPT

[16] = target: Mitogen-activated protein kinase 7 (Homo sapiens) (UniProt Q13164); assay: Gal4-ERK5 driven luciferase induction – cell-based, HTS, primary screen (AID 1508626;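 active = luciferase signal above three times the same-plate solvent-only control wells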;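 also: luciferase driven by Gal4-ERK5 fusion binding five Gal4 sites before minimal TATA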); conditions: HeLa Gal4-ERK5 transactivation, 18 h, at 5 µM, stronger effect = higher value
Chain of Mitogen-activated protein kinase 7 (Homo sapiens) (Q13164 whole entry, looked up, the tested form may be a part): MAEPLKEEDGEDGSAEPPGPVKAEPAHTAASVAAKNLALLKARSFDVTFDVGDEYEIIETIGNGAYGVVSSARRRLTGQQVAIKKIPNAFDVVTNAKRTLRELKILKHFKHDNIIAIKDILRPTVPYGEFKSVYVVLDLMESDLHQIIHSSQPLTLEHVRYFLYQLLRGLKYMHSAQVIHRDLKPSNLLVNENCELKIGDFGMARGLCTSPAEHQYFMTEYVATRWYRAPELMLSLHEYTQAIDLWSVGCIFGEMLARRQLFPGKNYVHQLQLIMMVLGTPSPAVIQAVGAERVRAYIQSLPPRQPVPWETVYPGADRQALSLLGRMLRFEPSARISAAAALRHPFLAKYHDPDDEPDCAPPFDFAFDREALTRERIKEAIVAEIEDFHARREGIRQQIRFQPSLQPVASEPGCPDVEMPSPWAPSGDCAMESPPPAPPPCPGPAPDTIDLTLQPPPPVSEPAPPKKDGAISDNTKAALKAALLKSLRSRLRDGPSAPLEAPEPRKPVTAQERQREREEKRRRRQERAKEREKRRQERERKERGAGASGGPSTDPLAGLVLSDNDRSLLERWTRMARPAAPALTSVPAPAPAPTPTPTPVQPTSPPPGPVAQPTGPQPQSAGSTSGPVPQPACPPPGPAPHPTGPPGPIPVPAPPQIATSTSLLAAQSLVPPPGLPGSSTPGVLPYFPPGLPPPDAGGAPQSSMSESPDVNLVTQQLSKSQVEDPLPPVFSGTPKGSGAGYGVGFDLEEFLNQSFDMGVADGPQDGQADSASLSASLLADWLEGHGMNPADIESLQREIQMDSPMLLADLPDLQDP

F380Y = assay: BK channel mutant inhibitors and activators – cell-based, U2OS BacMam, thallium flux, beta subunits, selectivity assay, profiling panel (AID 1259406); conditions: U2OS BacMam BK variants, at 30 µM;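 also: initial slope of Thallos dye fluorescence rise after thallium is added; log ratio against the mean of 0.3% DMSO vehicle wells on the same plate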
F380Y/beta2Delta = assay: as above; conditions: U2OS BacMam BK variants, at 30 µM
[17] = target: Calcium-activated potassium channel subunit alpha-1 (Homo sapiens) + Leucine-rich repeat-containing protein 26 (Homo sapiens) (UniProt Q12791+Q2I0M4); assay: as above; conditions: U2OS BacMam BK variants, F380Y/Slo1WT/gamma1, at 30 µM
Chain of Calcium-activated potassium channel subunit alpha-1 (Homo sapiens) + Leucine-rich repeat-containing protein 26 (Homo sapiens) (Q2I0M4 whole entry, looked up, one chain of several): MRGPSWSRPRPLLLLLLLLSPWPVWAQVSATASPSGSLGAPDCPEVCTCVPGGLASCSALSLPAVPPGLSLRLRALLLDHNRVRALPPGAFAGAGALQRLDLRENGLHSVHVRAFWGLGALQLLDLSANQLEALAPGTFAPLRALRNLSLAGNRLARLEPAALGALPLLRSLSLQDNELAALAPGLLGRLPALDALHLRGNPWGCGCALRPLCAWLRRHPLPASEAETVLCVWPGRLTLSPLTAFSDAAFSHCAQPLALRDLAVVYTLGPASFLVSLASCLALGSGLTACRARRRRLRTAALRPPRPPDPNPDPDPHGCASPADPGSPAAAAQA

[18] = measured here: epithelial PC-3E GFP cell survival
[19] = measured here: mesenchymal TEM4-18 mCherry cell survival
[20] = MELAS cybrid survival, CellTiter-Glo 48 h, stronger effect = higher value
[21] = Rieske KO mouse fibroblast survival, CellTiter-Glo 72 h

Cc1nc2ccccn2c(=O)c1CCN1CCC(C(=O)c2ccc(F)cc2)CC1
0.87: normalised cell number [13, 18]
inactive: inhibition [1] 5.94% | inhibition [2] 3.75% | fluorescence ratio [3] 0.93 | nuclear beta-catenin stimulation ([4]; at 10 µM) -0.7% | insulin secretion stimulation [5] 3.35% | viability decrease [6] 24.3% | tube area decrease [7] 6% | GLP1 secretion stimulation [8] 10.6% | viability decrease (inhibition) [10] 30.7% | viability decrease (inhibition) [11] 11.5% | inhibition [12] 0.157% | red/green cell ratio (normalised) [13] 1.29 | z-score [14, 20] -0.0109 | remaining NAD [15] 10 nM | luciferase signal [16] 52 AU | log fold change Tl+ flux (F380Y) 0.00566 | log fold change Tl+ flux (F380Y/beta2Delta) -0.00369 | log fold change Tl+ flux [17] -0.0679
active: inhibition of viability [9] 67.9%
-2.4%: nuclear beta-catenin stimulation ([4]; stimulation, at 2 µM)
-0.116: z-score [14, 21]
1.12: normalised cell number [13, 19]

CCCNC(C)C(=O)Nc1ccccc1C (centres undefined)
0.2%: nuclear beta-catenin stimulation ([4]; stimulation, at 2 µM)
-0.309 and -0.0551 and 0.281: z-score [14, 21]
inactive: inhibition [1] -4.09% | inhibition [2] -0.48% | fluorescence ratio [3] 0.97 | nuclear beta-catenin stimulation ([4]; at 10 µM) 2.8% | insulin secretion stimulation [5] -0.2% | viability decrease [6] -19.3% | tube area decrease [7] -7.6% | GLP1 secretion stimulation [8] -2.8% | inhibition of viability [9] -6.47% | viability decrease (inhibition) [10] 14.5% | viability decrease (inhibition) [11] -13.2% | inhibition [12] 10.3% | red/green cell ratio (normalised) [13] 1.41 | z-score [14, 20] 0.649 and 0.0198 and 0.84 | remaining NAD [15] 10 nM | luciferase signal [16] 232 AU | log fold change Tl+ flux (F380Y) 0.0152 | log fold change Tl+ flux (F380Y/beta2Delta) 0.0464 | log fold change Tl+ flux [17] -0.0185
1.32: normalised cell number [13, 19]
0.93: normalised cell number [13, 18]

CCN(CC)CCOC(=O)C1(C2CCCCC2)CCCCC1
1.1%: nuclear beta-catenin stimulation ([4]; stimulation, at 2 µM)
1.25: normalised cell number [13, 18]
active: viability decrease (inhibition) [10] 84.8% | luciferase signal [16] 1050 AU
-0.235 and -0.17: z-score [14, 21]
1.66: normalised cell number [13, 19]
inactive: inhibition [1] -3.18% | inhibition [2] 4.1% | fluorescence ratio [3] 0.95 | nuclear beta-catenin stimulation ([4]; at 10 µM) 2.1% | insulin secretion stimulation [5] 6.9% | viability decrease [6] -64.7% | tube area decrease [7] -0.9% | GLP1 secretion stimulation [8] 5.4% | inhibition of viability [9] 36.5% | viability decrease (inhibition) [11] 34.2% | inhibition [12] 11.5% | red/green cell ratio (normalised) [13] 1.32 | z-score [14, 20] 0.288 and 0.358 | remaining NAD [15] 10 nM | log fold change Tl+ flux (F380Y) 0.0289 | log fold change Tl+ flux (F380Y/beta2Delta) 0.0166 | log fold change Tl+ flux [17] -0.023
